# Pf growth 48h – P. falciparum growth inhibition at 48 hours (one generation). P. falciparum luciferase growth in erythrocytes, 48 h. Potency, µM (doses to about 28.7 µM), for inactives: top-dose activity change, negative = inhibition, usual class: inhibitors. 310,000 tested, 5.9% active. AID 504832; note: potency is the fitted concentration of half-maximal effect; % is set by controls: 0 for no effect and ±100 for the full control effect
#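 Luminescence readout; reporter = integrated firefly luciferase in P. falciparum. RBC culture at 2% hematocrit, 0.1% parasitemia final, 37 C/5% CO2; decreased signal taken as growth inhibition.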
# Shiga inhibitor – Shiga toxin inhibition; Vero cells, Shiga toxin protein synthesis inhibition reporter; inhibition, % at 38.7 µM; 290,000 tested, 9.2% active; AID 2315; in the data active = inhibition mostly above about 28%, no sharp cut-off; inactive = mostly below about 43%; note: 0% is about no effect
# Pf growth 96h – inhibits malaria parasite growth, 96 h; P. falciparum luciferase reporter growth, 96 h; Potency, µM (top dose mostly 28.7 µM), inactives show at the top dose activity change, negative = inhibition, hits mostly inhibitors; 320,000 tested, 6.9% active; AID 504834; note: potency is the fitted concentration of half-maximal effect; % is set by controls: 0 for no effect and ±100 for the full control effect
#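 96 h incubation, 37 C, 5% CO2, of luciferase-reporter P. falciparum-infected RBCs (2% hematocrit, 0.05% parasitemia final) with test compounds; endpoint luminescence.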
# Cycloheximide cs – counter-screen for Shiga toxin inhibitors: cycloheximide protein synthesis inhibition; 300,000 tested, 12% active; cell reporter, cycloheximide protein synthesis inhibition counterscreen; max response, %; AID 2314; in the data active = max response mostly above about 13%, no sharp cut-off; inactive = mostly below about 14%; note: read at 38.3 µM for the half of the compounds with a filed dose; 0% is about no effect
# Numbers without * were called inactive; ? = inconclusive; / = not tested or not shown; [ ] = another dose, or the depositor's remark. Sampled rows, rich in hits. Any-hit rate of the full collection: about 21%. Unless noted, calls come from the whole dose curve; as a rule, active = well fitted inhibition curve with a large enough effect; inconclusive = small, poorly fitted or top-dose-only effect, or another doubt; inactive = no such curve, though single readings can be large or run the other way.
SMILES,Pf growth 48h,Shiga inhibitor,Pf growth 96h,Cycloheximide cs
O=C(OCCCC(=O)N1CCOCC1)c1ccccc1,42.9%,15.5,40.2%,3.0
O=C1C2C3C=CC(C4CC34)C2C(=O)N1c1ccc2c(c1)OCO2 (stereo not drawn),86.3%,31.1,38.3%,22.5
Cc1ccc(NC(=O)c2cccc(Cl)c2)nc1,73.2%,160.5,49.4%,29.4*
CCC(=O)c1cc(F)c(N2CCN(S(=O)(=O)c3ccc(C)cc3)CC2)cc1C,?,12.3,10.4µM*,1.2
Cc1cccc(N2CCN(C(=O)Cn3cccc3)CC2)c1C,/,11.1,4.15µM*,-2.0
O=C(O)c1ccc(Nc2nc(-c3cccnc3)cs2)cc1,136.8%,14.9,32.8%,1.5
CCCCNC(=O)C1C2C=CC3(CN(Cc4ccc(C)cc4)C(=O)C13)O2 (stereo not drawn),1.2%,-13.2,10.4µM*,-4.1
Oc1[nH]c2ccc(Br)cc2c1N=Nc1ccc(C(F)(F)F)cn1,?,38.9,9.28µM*,5.7
CC1CCCN(C(=O)CSc2nnc3ccccn23)C1 (stereo not drawn),17.2%,/,5.6%,/
COc1cc2c(cc1OC)C(COc1ccc(C(C)C)cc1)NCC2 (stereo not drawn),?,-3.5,11.7µM*,-1.7
O=Cc1coc2c(ccc3ccccc32)c1=O,28.2%,3.9,37.8%,7.8
Cc1ccc(C(=O)NCCN2C3=NC[C@H](C)N3C[C@H]2Cc2ccc(O)cc2)cc1Br,?,-13.4,13.1µM*,-1.3
O=C(COCc1cc(-c2cccs2)on1)NC1CCCCC1,13.5%,-5.6,17.7%,7.3
COc1ccccc1OCc1nnc(SCC(=O)Nc2nnc(C3CC3)s2)n1C,-6.1%,-13.2,16.9%,-1.2
C=CCN(CC=C)CCOc1cc(C)ccc1[N+](=O)[O-],20.0%[5.75 µM],40.2*,27.9%,17.6*
Cc1ccc(CC(=O)Nc2ccc(Cl)cn2)cc1,67.8%,69.5*,152.1%,40.6*
CCOc1ccc(N(CC(=O)Nc2ccc(OC)cc2)S(C)(=O)=O)cc1,43.9%,53.2*,?,39.3*
COC(=O)C1CN(C(=O)C(C)Oc2ccc(C)c(C)c2)c2ccccc2O1 (stereo not drawn),-2.2%,-5.6,-8.4%,0.9
Cc1ccc(NS(=O)(=O)c2ccc3c(c2)NC(=O)CCS3)cc1F,9.28µM*,-2.9,-19.6%,6.7
CC(C)CNC(=O)c1ccccc1NC(=O)c1ccc(CN2CCOCC2)cc1,8.28µM*,9.4,30.4%,-0.8
O=C1C2C(c3ccccc3)CC=CC2C(c2cccc([N+](=O)[O-])c2)N1Cc1ccccc1 (stereo not drawn),/,2.9,/,-1.0
CC(=O)NC(Cc1c[nH]c2ccccc12)C(=O)OCC(=O)N1CCCCCC1 (stereo not drawn),3.5%,1.1,18.7%,-0.6
O=C(NC12CC3CC(CC(C3)C1)C2)N1CCN(c2ccccn2)CC1,11.7µM*,14.0,2.2%,-1.0
Cc1[nH]nc2c1C(c1cccs1)C1=C(CC(C)(C)CC1=O)N2 (stereo not drawn),?,3.5,?,1.7
Cc1ccc(N(C(=O)c2csnn2)C(C(=O)NC2CCCC2)c2ccccn2)c(C)c1 (stereo not drawn),-2.9%,-11.3,-8.3%,-0.5
SMILES,Pf growth 48h,Shiga inhibitor,Pf growth 96h,Cycloheximide cs
O=C(N/N=C/c1ccc2c(c1)OCO2)c1cc(-c2ccco2)nc2ccccc12,-23.4%,/,-18.2%,/
Cc1ccccc1C(=O)NC(CC(C)C)C(=O)N1CCN(c2ccccc2)CC1 (stereo not drawn),?,-0.9,?,1.1
CCOc1ccc(Br)cc1CNCCN1CCOCC1,-24.9%,2.7,11.7µM*,-3.5
Cc1cnc(C(=O)OCC(=O)c2ccc(Br)s2)cn1,?,/,11.1%,/
O=C(NCCN1CCCc2ccccc21)C1CCC(=O)N(CCc2ccccc2)C1 (stereo not drawn),-2.3%,-23.9,21.0%,11.5
Cc1ccc2nsnc2c1NC(=O)COc1ccccc1F,-2.8%,-2.4,?,-1.8
CC(=O)NC(CC(=O)OCc1ccc([N+](=O)[O-])cc1)c1ccccc1 (stereo not drawn),?,19.2,-10.6%,-6.4
CC1CC(C)CN(C(=O)C2CCN(C(=O)Nc3ccccc3)CC2)C1 (stereo not drawn),-23.2%,/,-12.3%,/
Cc1cc(N2C(=O)Cc3ccccc3C2=O)ccc1C(C)C,14.5%,26.7,9.8%,18.9*
Cc1ccc(CNC(=O)[C@H](C)N2C(=O)N3CCc4c([nH]c5ccccc45)[C@@]3(C)C2=O)cc1,?,18.4,-9.6%,-1.6
COc1ccc(C(=O)Nc2ccccc2C(=O)Nc2cccc(C)n2)cc1,27.0%,28.1*,58.9%,9.8*
Cc1ccc(C)c(NC(=O)CCc2nnc3ccc(N4CCCCC4)nn23)c1,-11.2%,-10.2,?,-1.8
O=C(Nc1nc(-c2ccc3c(c2)Cc2ccccc2-3)cs1)c1ccccc1,4.6%,13.3,33.0%,8.7
Cc1c(/C=N/Nc2ccc([N+](=O)[O-])cn2)c2ccccc2n1Cc1ccccc1,-0.9%,24.0,25.4%,19.8*
O=C(Nc1nnc(Cc2ccccc2)s1)c1ccccc1,84.5%,39.0*,?,17.2*
N/C(=N\OC(=O)c1ccc(=O)n(Cc2ccccc2)c1)c1ccccn1,13.1µM*,63.5*,?,30.3*
COc1cc(S(=O)(=O)N(C)C2CCCCC2)c(C)cc1C,-25.3%,15.4,2.5%,-0.5
CCCCCc1cc(=O)oc2c(C(CCN3CCCC3)c3ccc4c(c3)OCO4)c(OC)cc(OC)c12 (stereo not drawn),/,-24.0,/,-12.8
CCOC(=O)C1(Cc2cccc(OC)c2)CCCN(Cc2cc(OC)c(O)c(OC)c2)C1 (stereo not drawn),16.4%,-8.5,?,12.1
COc1cc2ncnc(NCc3ccccc3Cl)c2cc1OC,?,-17.2,?,-2.2
Cc1ccc(C(=O)OCC(=O)c2c[nH]c3ccccc23)cc1,89.8%,81.2*,173.5%,48.1*
CCc1nnc(NC(=O)CCC(=O)NC2CCCC2)s1,-9.0%,8.8,?,3.6
CN(C)C(=O)CSc1nc2ccccc2c(=O)[nH]1,5.2%,-1.6,?,3.2
O=C(c1cccc(N2C(=O)C3C4C=CC(C4)C3C2=O)c1)N1CCCc2ccccc21 (stereo not drawn),?,-2.0,?,6.7
CCc1ccc(C(=O)OCC(=O)N(CCOC)c2c(N)n(Cc3ccccc3)c(=O)[nH]c2=O)cc1,?,/,-30.0%,/
SMILES,Pf growth 48h,Shiga inhibitor,Pf growth 96h,Cycloheximide cs
CC(CNC(=O)CCn1c(=O)c2cccn2c2ccc(F)cc21)c1ccccc1 (stereo not drawn),?,-10.0,13.1µM*,6.3
N=C1SCC(=O)N1/N=C/c1ccccc1,69.2%,53.1*,?,23.6*
CC(OC(=O)Cc1c[nH]c2ccccc12)C(=O)NC1CCCCC1C (stereo not drawn),?,/,9.1%,/
O=C1N=C(N2CCN(c3cccc4ccccc34)CC2)S/C1=C/c1cccs1,8.28µM*,1.3,9.28µM*,8.9
O=C(CSc1nc2ccccc2c(=O)[nH]1)Nc1ccc(C(=O)O)cc1,39.7%,1.7,21.1%,-4.6
Cc1ccc(-c2nnc(Nc3ccccc3)c3ccccc23)cc1S(=O)(=O)NCC1CCCO1 (stereo not drawn),4.15µM*,-4.8,?,-2.0

# High-throughput results as filed in PubChem BioAssay.
